Results filed as inconclusive are left out. Active and inactive are the calls of the source. How the source made its calls: active means hit-call score of the fitted dose curve at least 0.9, where 1 is the maximum; inactive means score below 0.9.

Read-out in this assay: Cytochrome P450 2C9 (Homo sapiens) (UniProt P11712)
Put plainly: CLD_CYP2C9_48hr: CellzDirect (CLD) Gene Expression Assay for xenobiotic metabolism (CYP2C9) at 48 hours (AID 2283701). Here is the method: CLD_48hr is a cell-based, multiplexed-readout assay that uses hepatocyte, a human liver primary cell, with measurements taken at 48 hours after chemical dosing in a 96-well plate.CLD_CYP2C9_48hr is one of 16 assay component(s) measured or calculated from the CLD_48hr assay. It is designed to make measurements of mRNA induction, a form of inducible reporter, as detected with chemiluminescence signals by Quantitative Nuclease Protection Assay (qNPA) technology.Data from the assay component CLD_CYP2C9_48hr was analyzed at the endpoint, CLD_CYP2C9_48hr, in the positive analysis fitting direction relative to DMSO as the negative control and baseline of activity. Using a type of inducible reporter, gain-of-signal activity can be used to understand changes in the reporter gene as they relate to the gene CYP2C9. Furthermore, this assay endpoint can be referred to as a primary readout. To generalize the intended target to other relatable targets, this assay endpoint is annotated to the cyp intended target family, where subfamily is xenobiotic metabolism.
Human hepatocyte cultures were treated daily for two consecutive days with fresh dosing solutions containing appropriate concentrations of the 320 ToxCast chemicals (chemical identities were blinded to CellzDirect and other ToxCast collaborators), vehicle control (0.2% DMSO), and positive control inducers as summarized in Table 1. Due to the large number of treatment groups and chemicals examined, the ToxCast chemicals were divided into two groups (spanning two independent cultures of hepatocytes from separate donor preparations (Hu778: ToxCast plates 1 and 2; Hu776: ToxCast plates 3 and 4). Each preparation of human hepatocyte cultures was treated with respective vehicle control, medium only control, set of six positive controls/reference chemicals for the five hepatic receptor pathways, and a subset of eight of the ToxCast chemicals (indoxacarb, pyrithiobac-sodium, norflurazon, cyhalofop-butyl, methomyl, thiram, acetochlor, and propiconazole). These replicate data, coupled with internal replicates designed within the blinded ToxCast chemical library, provided additional data to evaluate interindividual differences between hepatocyte preparations and their potential impact on chemical profiles.Cell morphology and integrity were evaluated using phase-contrast microscopy as an indicator of hepatocyte cell health (Tyson & Green, 1987). Cultures for each treatment group (i.e., media, vehicle [0.2% DMSO], positive control inducers [multiple concentrations], and the ToxCast chemicals [multiple concentrations]) were observed and cell morphology was assessed relative to vehicle control cultures at each harvest time point (0, 6, 24, or 48 h). […] Images were evaluated at the conclusion of the study to assess changes in cell integrity and account for the effects of chemical exposure on uncharacteristic changes in concentration-dependent gene expression profiles. The results from these determinations of apparent cytotoxicity were annotated (yes/no) alongside the corresponding qNPA data for reference.At the conclusion of each treatment period, hepatocyte cultures (96-well) were washed with 1 volume of HBSS, lysed by addition of 25 ul ArrayPlate lysis buffer (HTG, Tucson, AZ), and 70 ul/well of Denaturation Oil, denatured by incubation at 95C for 10 min, and frozen at approximately -70C until analysis by nuclease protection assay (qNPA) (Roberts et al., 2007). For qNPA analysis, cell lysates were thawed at 50C for approximately 30 min, qNPA probes were added, and samples were incubated at 95C for 10 min to begin the detection process by denaturing the target RNA, dissociating the duplexes and secondary structure hybridization. At the conclusion of the hybridization period, S1 nuclease reagent was added to each sample to digest all nonprotected nucleotides at 50C for 60-90 min. […]
With `CCCN(CCC)C(=O)SCC`, the molecule was classed as inactive. In the case of `CCCCCOC(=O)COc1cc(N2C(=O)C3=C(CCCC3)C2=O)c(F)cc1Cl` it was “inactive”. Under `c1ccc(Nc2ccccc2)cc1` stands “inactive”; under `CCOC(=O)COc1cc(-n2ncc(C(F)(F)F)c(C)c2=O)c(F)cc1Cl`, “inactive”. As to `C#CCOC(=O)[C@@H](C)Oc1ccc(Oc2ncc(Cl)cc2F)cc1`, the call was inactive. On to `CC1(C)C(C=C(Cl)Cl)C1C(=O)OCc1cccc(Oc2ccccc2)c1` (stereo not drawn), for which the molecule was classed as inactive. For the molecule `COCCO`, the result was inactive.

As for `COC(=O)c1c(Cl)nn(C)c1S(=O)(=O)NC(=O)Nc1nc(OC)cc(OC)n1`, the call was inactive. In the case of `CCOC(=O)NCCOc1ccc(Oc2ccccc2)cc1` it was “inactive”; in that of `CC(C)(c1ccc(O)cc1)c1ccc(O)cc1`, “inactive”; in that of `CCCCC(CC)COC(=O)c1ccccc1C(=O)O` (stereo not drawn), “inactive”.

`OB(O)O`: the result was inactive. As to `CCCN(CCC)c1c([N+](=O)[O-])cc(C(F)(F)F)c(N)c1[N+](=O)[O-]`, the result was inactive. Under `CCOC(=O)[C@H](C)Oc1ccc(Oc2nc3ccc(Cl)cc3o2)cc1` stands “inactive”. Consider `CCCCCCC(C)OC(=O)COc1nc(F)c(Cl)c(N)c1Cl` (stereo not drawn), for which the molecule was classed as inactive. For `COC(=O)c1ccc(I)cc1S(=O)(=O)NC(=O)Nc1nc(C)nc(OC)n1`, the result was inactive.

In the case of `CCCCC(CC)CN1C(=O)C2C3C=CC(C3)C2C1=O` (stereo not drawn), the result was inactive. In the case of `COC(=O)c1cccc(C)c1S(=O)(=O)NC(=O)Nc1nc(OCC(F)(F)F)nc(N(C)C)n1` it was “inactive”.
